Our source for the PBM binding z-score values is the supplement of paper PMC6555819.

The assay deals with VDR homodimer (NR concentration 270 nM). Kind of assay: PBM binding z-score (relative to random genomic background probes); higher = stronger binding; sequences stand for … in GC…GCGATTGACAGCGTAGAATGAAGG
The method, boiled down:
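Ligand-free nuclear receptor dimers were bound for 1 h to custom Agilent 4×180K protein-binding microarrays. Detection used antibodies against each partner (one per run). Binding z-scores rest on regression-normalized fluorescence, with random background probes as the reference.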
Take GCGACTGGGGCAAAGCAGGTTACCATGAGGTTGG: the PBM binding z-score is -0.385.

For the sequence GCTAGTTGGTCACTAAAAGGTCACACACCGGTCG, the PBM binding z-score was found to be 2.13.

Sequence ATCTCTAGGTAACAAGTGCAGTGAAAGAGAGGAC came in with a PBM binding z-score of 0.625.

With CCTACTGGGCCATCTGGTCATTGATATCAACGTT, the PBM binding z-score was -0.0886.

Sequence ATCTCTAGGTAAAAGTTCAGTGGATCCCGAGGAT gave a PBM binding z-score of 1.72.

As for CGTCAAAGTTCAACTAAAGTAACGTAAAGCACGC, the PBM binding z-score was 3.56.

ACTAGCAGGCCAAGTTTGGGTGACTCAAACAAAG came in with a PBM binding z-score of -0.571.

For the sequence CCTGCTAGGTCATGGTCAGCAAATCTACAGTATG, the PBM binding z-score was 0.339.

With ACAGACAGGTGATGCAGGTAACTCAGGCTATCAT, the PBM binding z-score was -0.22.

As for TCTGCTAGGTCAACGATGGTTAGCTAATCTGCTA, the PBM binding z-score was -0.391.

As for ATCAAAAGGTCGACGAGGTGAGTATACACCGTTT, the PBM binding z-score amounted to 0.947.

Sequence GCTGCTAGGTCAACTGATGGTCAGCCAAAGCTCG came in with a PBM binding z-score of -0.263.

Regarding CGTCCAAGGTCAATGCCAGGTCAGTGAAAGCATT, the PBM binding z-score was determined as 3.03.

Turning to GCTTACGGGTCAAAGGTTATATCATGAATAGAAT, the PBM binding z-score worked out at 2.09.

Regarding TCTAGGTGGTCACGGAGGTCACACACGACGGGTA, the PBM binding z-score is 3.08.

The sequence CGTCCAATGTCAAAGGTCAGTGAAGAGATGACGG yielded a PBM binding z-score of 1.07.

The sequence CCTTACGGGTCACTCCAGGTTATAGGATCGGAGT yielded a PBM binding z-score of 1.51.

In turn, GTACCAATGTGAATAGGTCGTTGATGAGTAGGCG came in with a PBM binding z-score of 0.254.

The sequence ACTAGCAGGCCAAGTATGGGTCACTCAAACAAAG came in with a PBM binding z-score of 0.0355.

Take CGTCCAAGGTCAGAGATGTCAGTGAATGCCGAGT: the PBM binding z-score is 1.82.

Sequence GCGACTGCGGCATCAGCAGGTTACCATAACTTAA came in with a PBM binding z-score of -0.566.

Regarding TCTTGTAGCTCAATAGAGGTTAAGAAAGTGCGCT, the PBM binding z-score was -0.137.
